Results on 31 molecules are retold here after ChEMBL document CHEMBL1961873, “Compounds: GSK PKIS; Assays: Nanosyn kinase panel” (2012).

Several values for one entry are separate records, joined by “and”; a condition that tells them apart may be missing. Equal entries are not always repeated.

The first test deals with T1, Tyrosine-protein kinase TXK (Homo sapiens) (UniProt P42681).
T1 sequence (whole entry): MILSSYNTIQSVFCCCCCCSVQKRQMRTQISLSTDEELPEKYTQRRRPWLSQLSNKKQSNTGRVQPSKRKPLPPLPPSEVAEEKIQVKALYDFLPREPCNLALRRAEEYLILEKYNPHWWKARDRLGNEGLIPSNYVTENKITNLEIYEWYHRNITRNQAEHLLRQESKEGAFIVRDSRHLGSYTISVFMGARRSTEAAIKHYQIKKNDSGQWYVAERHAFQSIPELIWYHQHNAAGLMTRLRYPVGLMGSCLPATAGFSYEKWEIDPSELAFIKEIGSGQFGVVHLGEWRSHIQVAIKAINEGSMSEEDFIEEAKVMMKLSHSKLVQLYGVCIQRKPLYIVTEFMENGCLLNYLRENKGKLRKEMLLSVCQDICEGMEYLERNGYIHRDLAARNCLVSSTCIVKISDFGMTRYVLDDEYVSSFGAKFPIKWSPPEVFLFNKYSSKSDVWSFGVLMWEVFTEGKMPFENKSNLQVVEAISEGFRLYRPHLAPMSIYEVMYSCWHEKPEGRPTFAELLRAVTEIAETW
As to conditions: at 1 µM.
What is called inhibition is the change of the read-out against control, counted positive when it falls. Take `NS(=O)(=O)c1ccc(N/N=C2\C(=O)Nc3cccc(CCc4ccncc4)c32)cc1`: the inhibition was determined as 8.22%.

Regarding `COC(=O)Nc1nc2ccc(Oc3ccc(NC(=O)Nc4cc(C(F)(F)F)ccc4F)cc3)cc2s1`, the inhibition was 2.35%.

As for `CCn1c(-c2nonc2N)nc2cncc(C(=O)NCCNC)c21`, the inhibition was 1.12%.

As for `Cc1cc(O)cc(C)c1/C=C/c1cncc(C(=O)OC(C)(C)C)c1`, the inhibition worked out at 36.9%.

Consider `CS(=O)(=O)CCNCc1ccc(-c2ccc3ncnc(Nc4ccc(OCc5cccc(C(F)(F)F)c5)cc4)c3c2)o1`, for which the inhibition came to 5.59%.

Take `COC(=O)Nc1nc2cc(Oc3ccc(NC(=O)Nc4ccccc4)cc3)ccc2[nH]1`: the inhibition is 1.98%.

With `O=C1Nc2ccccc2/C1=C1\CCc2cc(O)ccc21`, the inhibition stood at 8.68%.

On to `CC1(C)CC(n2cnc(-c3ccc(F)cc3)c2-c2ccnc(N)n2)CC(C)(C)N1`, for which the inhibition turned out to be 0.75%.

For `COc1ccc(-c2nn3ncccc3c2-c2ccnc(Nc3ccc(F)c(F)c3)n2)cc1`, the inhibition was 5%.

Turning to `CCS(=O)(=O)c1ccc(OC)c(Nc2ncc(-c3cccc(C(C)=O)c3)o2)c1`, the inhibition stood at 50.5%.

`COc1cc(Nc2ncc(-c3ccccc3)o2)cc(OC)c1`: the inhibition worked out at 8.54%.

Regarding `c1cnn2ncc(-c3ccnc(NCCCN4CCOCC4)n3)c2c1`, the inhibition was -0.63%.

For the molecule `Cc1c2ccc(N(C)c3ccnc(Nc4cccc(S(N)(=O)=O)c4)n3)cc2nn1C`, the inhibition came to 59.4%.

Take `CS(=O)(=O)Nc1ccc(-c2cc(-c3ccccc3)cc(C(N)=O)c2N)cc1`: the inhibition amounted to 2.13%.

Consider `O=C(O[C@H]1CN[C@H](C#Cc2cc3ncnc(Nc4ccc5c(cnn5Cc5ccccc5)c4)c3s2)C1)N1CCOCC1`, for which the inhibition stood at 2.69%.

In the case of `Nc1nonc1-c1nc2cnccc2n1C1CC1`, the inhibition is 5.76% and -3.04%.

As to `CS(=O)(=O)CCNCc1ccc(-c2ccc3ncnc(Nc4ccc(OCc5ccccc5)cc4)c3c2)o1`, the inhibition was 3.39%.

Turning to `NS(=O)(=O)c1ccc(N/N=C2\C(=O)Nc3ccc(C(=O)NCc4ccncc4)cc32)cc1`, the inhibition was 5.17%.

For the molecule `COc1cc(N2CCN(C(C)C)CC2)ccc1Nc1nc(Nc2cccc(F)c2C(=O)O)c2cc[nH]c2n1`, the inhibition came to 3.5%.

On to `CC1=C(C(=O)Nc2ccc3[nH]nc(C)c3c2)C(c2ccc(C(F)(F)F)cc2)CC(=O)N1` (configuration not stated), for which the inhibition was found to be 6.06%.

For the molecule `O=C(O[C@H]1CN[C@H](C#Cc2cc3ncnc(Nc4ccc(OCc5cccc(F)c5)c(Cl)c4)c3s2)C1)N1CCOCC1`, the inhibition is 1.16%.

`COc1cccc(Nc2nccc(-c3cnn4ncccc34)n2)c1`: the inhibition stood at 15.5%.

`CNC(=O)c1sc(-n2cnc3cc(OC)c(OC)cc32)cc1OCc1ccccc1C(F)(F)F`: the inhibition was 11.5%.

As to `COc1cc2c(cc1Nc1nc(Nc3cccc(F)c3C(N)=O)c3cc[nH]c3n1)N(C(=O)CN1CCN(C(C)C)CC1)CC2`, the inhibition came out at 3.01%.

For `Fc1ccc(Nc2nccc(-c3c(-c4ccc(C(F)(F)F)cc4)nn4ncccc34)n2)cc1F`, the inhibition turned out to be 4.27%.

For `Cn1c(-c2nonc2N)nc2cnccc21`, the inhibition came out at 4.22%.

Take `CS(=O)(=O)Nc1ccc(-c2ccc3c(NC(=O)C4CC4)n[nH]c3c2)cc1`: the inhibition is 5.31%.

Regarding `COc1cccc(-n2ncc3c(N/N=C/c4ccc(C(=O)NCCN(C)C)cc4)ncnc32)c1`, the inhibition amounted to 29.4%.

In the case of `COc1cc(N2CCN(C(C)C)CC2)ccc1Nc1nc(Nc2cccc3ncccc23)c2cc[nH]c2n1`, the inhibition turned out to be 3.98%.

Turning to `CCCNc1cccc(-n2ncc3c(N/N=C/c4ccncc4)ncnc32)c1`, the inhibition came to 8.54%.

Turning to `NC(=O)c1ccc2c(-c3ccnc(NCCCO)n3)c(-c3ccc(F)cc3)nn2c1`, the inhibition came to 38.4%.

A further test deals with Non-receptor tyrosine-protein kinase TYK2 (Homo sapiens) (UniProt P29597). The settings on record: at 0.1 µM.
Chain of Non-receptor tyrosine-protein kinase TYK2 (Homo sapiens) (P29597 whole entry): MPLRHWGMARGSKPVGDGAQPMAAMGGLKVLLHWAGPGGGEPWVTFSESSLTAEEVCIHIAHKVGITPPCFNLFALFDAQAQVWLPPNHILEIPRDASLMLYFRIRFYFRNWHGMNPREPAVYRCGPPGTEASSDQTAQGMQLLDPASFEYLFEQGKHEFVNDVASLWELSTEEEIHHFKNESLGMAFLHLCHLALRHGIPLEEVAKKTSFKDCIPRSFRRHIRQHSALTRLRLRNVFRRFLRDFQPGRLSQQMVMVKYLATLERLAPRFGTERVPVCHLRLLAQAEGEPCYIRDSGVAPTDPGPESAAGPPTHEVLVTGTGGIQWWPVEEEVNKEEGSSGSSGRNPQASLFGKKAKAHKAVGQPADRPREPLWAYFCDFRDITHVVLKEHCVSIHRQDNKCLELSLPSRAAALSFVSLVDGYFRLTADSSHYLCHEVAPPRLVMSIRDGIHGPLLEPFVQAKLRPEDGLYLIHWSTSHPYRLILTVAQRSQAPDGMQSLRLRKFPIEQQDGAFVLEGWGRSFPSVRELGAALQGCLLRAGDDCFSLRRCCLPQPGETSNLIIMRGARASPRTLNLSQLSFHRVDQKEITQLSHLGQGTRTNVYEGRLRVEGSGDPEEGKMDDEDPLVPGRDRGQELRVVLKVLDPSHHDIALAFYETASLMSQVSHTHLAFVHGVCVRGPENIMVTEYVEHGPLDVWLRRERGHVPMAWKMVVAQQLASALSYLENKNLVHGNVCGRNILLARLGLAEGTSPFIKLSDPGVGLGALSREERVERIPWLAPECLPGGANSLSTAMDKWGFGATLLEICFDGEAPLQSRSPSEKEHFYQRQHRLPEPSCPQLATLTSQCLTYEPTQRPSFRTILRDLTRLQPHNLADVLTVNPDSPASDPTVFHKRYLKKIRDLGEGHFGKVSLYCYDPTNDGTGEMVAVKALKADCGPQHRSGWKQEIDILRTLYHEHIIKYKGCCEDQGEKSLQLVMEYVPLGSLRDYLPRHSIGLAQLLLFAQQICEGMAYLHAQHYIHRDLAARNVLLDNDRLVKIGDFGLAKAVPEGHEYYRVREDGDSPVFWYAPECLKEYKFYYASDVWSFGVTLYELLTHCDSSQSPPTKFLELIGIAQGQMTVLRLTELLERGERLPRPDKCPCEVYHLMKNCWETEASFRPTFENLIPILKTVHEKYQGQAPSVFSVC
As to `NS(=O)(=O)c1ccc(N/N=C2\C(=O)Nc3cccc(CCc4ccncc4)c32)cc1`, the inhibition is -0.26%.

Consider `COC(=O)Nc1nc2ccc(Oc3ccc(NC(=O)Nc4cc(C(F)(F)F)ccc4F)cc3)cc2s1`, for which the inhibition was -0.09%.

With `CCn1c(-c2nonc2N)nc2cncc(C(=O)NCCNC)c21`, the inhibition is -3.39%.

As to `Cc1cc(O)cc(C)c1/C=C/c1cncc(C(=O)OC(C)(C)C)c1`, the inhibition is -0.75%.

With `CS(=O)(=O)CCNCc1ccc(-c2ccc3ncnc(Nc4ccc(OCc5cccc(C(F)(F)F)c5)cc4)c3c2)o1`, the inhibition is -2.56%.

Turning to `COC(=O)Nc1nc2cc(Oc3ccc(NC(=O)Nc4ccccc4)cc3)ccc2[nH]1`, the inhibition is -2.96%.

`O=C1Nc2ccccc2/C1=C1\CCc2cc(O)ccc21`: the inhibition is -2.35%.

As to `CC1(C)CC(n2cnc(-c3ccc(F)cc3)c2-c2ccnc(N)n2)CC(C)(C)N1`, the inhibition came to 1%.

With `COc1ccc(-c2nn3ncccc3c2-c2ccnc(Nc3ccc(F)c(F)c3)n2)cc1`, the inhibition was -2.09%.

For the molecule `CCS(=O)(=O)c1ccc(OC)c(Nc2ncc(-c3cccc(C(C)=O)c3)o2)c1`, the inhibition is -3.16%.

As to `COc1cc(Nc2ncc(-c3ccccc3)o2)cc(OC)c1`, the inhibition was -5.97%.

Consider `c1cnn2ncc(-c3ccnc(NCCCN4CCOCC4)n3)c2c1`, for which the inhibition was -5.16%.

In the case of `Cc1c2ccc(N(C)c3ccnc(Nc4cccc(S(N)(=O)=O)c4)n3)cc2nn1C`, the inhibition was -3.68%.

As for `CS(=O)(=O)Nc1ccc(-c2cc(-c3ccccc3)cc(C(N)=O)c2N)cc1`, the inhibition is -1.8%.

For the molecule `O=C(O[C@H]1CN[C@H](C#Cc2cc3ncnc(Nc4ccc5c(cnn5Cc5ccccc5)c4)c3s2)C1)N1CCOCC1`, the inhibition was found to be 1.26%.

`Nc1nonc1-c1nc2cnccc2n1C1CC1`: the inhibition was -4.88% and 0.09%.

On to `CS(=O)(=O)CCNCc1ccc(-c2ccc3ncnc(Nc4ccc(OCc5ccccc5)cc4)c3c2)o1`, for which the inhibition was -1.78%.

On to `NS(=O)(=O)c1ccc(N/N=C2\C(=O)Nc3ccc(C(=O)NCc4ccncc4)cc32)cc1`, for which the inhibition was -8.31%.

In the case of `COc1cc(N2CCN(C(C)C)CC2)ccc1Nc1nc(Nc2cccc(F)c2C(=O)O)c2cc[nH]c2n1`, the inhibition was -3.16%.

For the molecule `CC1=C(C(=O)Nc2ccc3[nH]nc(C)c3c2)C(c2ccc(C(F)(F)F)cc2)CC(=O)N1` (configuration not stated), the inhibition came to 0.25%.

For the molecule `O=C(O[C@H]1CN[C@H](C#Cc2cc3ncnc(Nc4ccc(OCc5cccc(F)c5)c(Cl)c4)c3s2)C1)N1CCOCC1`, the inhibition is -6.96%.

As to `COc1cccc(Nc2nccc(-c3cnn4ncccc34)n2)c1`, the inhibition was -4.06%.

`CNC(=O)c1sc(-n2cnc3cc(OC)c(OC)cc32)cc1OCc1ccccc1C(F)(F)F`: the inhibition was -2.35%.

With `COc1cc2c(cc1Nc1nc(Nc3cccc(F)c3C(N)=O)c3cc[nH]c3n1)N(C(=O)CN1CCN(C(C)C)CC1)CC2`, the inhibition is 0.12%.

In the case of `Fc1ccc(Nc2nccc(-c3c(-c4ccc(C(F)(F)F)cc4)nn4ncccc34)n2)cc1F`, the inhibition was -3.95%.

Turning to `Cn1c(-c2nonc2N)nc2cnccc21`, the inhibition is -2.09%.

Consider `CS(=O)(=O)Nc1ccc(-c2ccc3c(NC(=O)C4CC4)n[nH]c3c2)cc1`, for which the inhibition was -0.89%.

As for `COc1cccc(-n2ncc3c(N/N=C/c4ccc(C(=O)NCCN(C)C)cc4)ncnc32)c1`, the inhibition is -5.03%.

With `COc1cc(N2CCN(C(C)C)CC2)ccc1Nc1nc(Nc2cccc3ncccc23)c2cc[nH]c2n1`, the inhibition was -4.59%.

In the case of `CCCNc1cccc(-n2ncc3c(N/N=C/c4ccncc4)ncnc32)c1`, the inhibition was -0.85%.

In the case of `NC(=O)c1ccc2c(-c3ccnc(NCCCO)n3)c(-c3ccc(F)cc3)nn2c1`, the inhibition is -3.98%.
